# DAX1 inh-1: blocks DAX1 repression of SF-1 activated StAR promoter; HEK293T StAR-luciferase reporter, SF-1/DAX-1 repression relief; inhibition, % at 6.8 µM; hit rate 1.1% among 370,000;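 active = inhibition above the mean over all tested compounds plus 3 SD, cut at about 3.6% in these data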;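 note: 0% = DAX-1 cells with DMSO and 100% = cells lacking DAX-1 with DMSO; higher inhibition means more luminescence from relief of DAX-1 repression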
# DAX1 inh-2: inhibits human nuclear receptor DAX1; P51843; HEK293 Gal4-DAX1 luciferase reporter, luminescence; inhibition, % at 6.75 µM; hit rate 0.99% among 340,000; AID 504766;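 active = inhibition above the mean over all tested compounds plus 3 SD, cut at about 4.2% in these data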;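 note: 0% = DAX1-transfected cells with DMSO and 100% = empty-vector control cells with DMSO; inhibition shows as a rise in luminescence from relieved DAX1 repression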
# Target sequence (P51843 207-470 limits assumed): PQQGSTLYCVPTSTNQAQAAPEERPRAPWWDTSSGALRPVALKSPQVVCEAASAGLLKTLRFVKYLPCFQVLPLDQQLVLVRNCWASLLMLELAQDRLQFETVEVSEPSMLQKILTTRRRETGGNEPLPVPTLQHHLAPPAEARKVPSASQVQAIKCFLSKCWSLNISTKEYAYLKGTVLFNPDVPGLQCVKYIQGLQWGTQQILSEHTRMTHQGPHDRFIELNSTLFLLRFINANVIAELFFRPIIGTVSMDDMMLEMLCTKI
# hgDAF-12 ag: agonists of H. glycines DAF-12 nuclear receptor; HEK293 GAL4-hgDAF12 UAS-luciferase reporter, agonist luminescence; normalized to butyrate control; activation, % at 6.8 µM; hit rate 1.8% among 370,000;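 active = activation above a cutoff set at the mean of all screened compounds plus 3 SD, cut at about 10% in these data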;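 note: 0% = DMSO wells and 100% = sodium butyrate wells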
# hcDAF-12 act: activators of H. contortus DAF-12 nuclear receptor. HEK293 hcDAF-12 lit1-tk-luc reporter, luminescence; 0% DMSO, 100% Δ7-dafachronic acid. activation, % at 6.8 µM. hit rate 1.4% among 370,000;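 active = activation above the mean of all tested compounds plus 3 SD, cut at about 5.5% in these data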;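 note: 100% = response to 3 µM Δ7-dafachronic acid high control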
# ssDAF-12 act: activators of S. stercoralis DAF-12 nuclear receptor; HEK293 ssDAF-12/GRIP1 lit1-tk-luc reporter, luminescence; % of 3 µM dafachronic acid response; activation, % at 6.8 µM; hit rate 1% among 370,000;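 active = activation above the mean over all tested compounds plus 3 SD, cut at about 0.9% in these data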;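 note: 0% = DMSO-only wells and 100% = 3 µM delta7-dafachronic acid wells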
# The depositor's hits bear a star; x = not tested or not shown. The list is not random: actives were taken first. Their share in the collection is about 4.1%.
SMILES,DAX1 inh-1,DAX1 inh-2,hgDAF-12 ag,hcDAF-12 act,ssDAF-12 act
O=C(Nc1ccccc1)Nc1cccc2ccccc12,0,1,3,1,-1
COC(=O)[C@]12C[C@H](CC(=O)NCc3ccc(C)o3)C(=O)N(CCc3ccc(OC)c(OC)c3)C1=C[C@H](C1CCCC1)O[C@@H]2C,0,x,2,1,-1
CC(=O)c1ccc(NC(=O)N2CCc3ccccc3C2)cc1,-3,0,3,0,-1
Cc1cc(NS(=O)(=O)c2ccc(NS(=O)(=O)c3ccc(CC(C)C)cc3)cc2)nc(C)n1,0,5.8*,-1,-1,-1
CCS(=O)(=O)NCc1cn2c(C)csc2n1,-1,0,1,3,0
CCOC(=O)[C@@]12CCCC=C1N(CCc1ccc(Cl)cc1)C(=O)[C@H]2CC(=O)NCc1cccc2ccccc12,0,x,-2,-1,-1
CC(=O)OCCN1c2ccccc2Sc2cnccc21,0,0,11*,-2,-1
O=C(NCCc1ccccc1)OCc1cn(Cc2ccccc2C(F)(F)F)nn1,0,x,2,0,-2
C(=NOCCc1ccccc1)c1ccncc1,1,1,8,1,1.3*
O=C(/C=C/c1ccc([N+](=O)[O-])cc1)OCc1cnc(-c2ccccc2)o1,0,6.1*,2,0,-1
O=C(NC1CCCCC1)c1cc(-c2ccc(O)cc2)on1,2,0,9,4,0
CCCCNC(=O)c1cc(-c2ccc3c(c2)OCO3)on1,1,3,2,3,0
COC(=O)c1ccccc1NC(=O)C12CCC(C)(C(=O)O1)C2(C)C (stereo unspecified),0,0,0,-2,1.9*
NS(=O)(=O)c1ccc(NC(=S)NC(=O)C2CCCC2)cc1,0,1,-2,5.8*,-1
Nc1c(C(=O)c2cccs2)oc2ccccc12,1,1,7,6.1*,0
c1ccc2nc3c(nc2c1)CCCC3,0,0,0,-1,-1
CC(C)c1ccc(NC(=S)NNC(=O)c2cccs2)cc1,2,4,11*,1,-1
COc1ccc2cc3c(N)nn(C(=O)c4cccc(F)c4)c3nc2c1,1,4.4*,0,-2,-2
Cc1cc(C)c(S(=O)(=O)NCC2CCC(C(=O)NCCCN3CCC(C)CC3)CC2)c(C)c1 (stereo unspecified),3,0,1,-1,-1
O=P(c1ccccc1)(c1ccccc1)C1CCCO1 (stereo unspecified),1,4.3*,-2,0,-1
COC(=O)[C@@]12C[C@@H](CC(=O)NCCC(C)C)C(=O)N(CCc3ccc(OC)c(OC)c3)C1=CCC(C)(C)C2,4.4*,x,0,-2,-1
COc1ccc(-c2nnc3n2N=C(c2cccc([N+](=O)[O-])c2)CS3)cc1,-3,x,-1,-1,0
O=C(Nc1ccnn1C1CCN(Cc2c[nH]c3ccccc23)CC1)c1ccccc1,2,1,3,6.2*,-1
CCOC(=O)CC1Sc2ccccc2NC1=O (stereo unspecified),x,0,x,x,x
Cc1cc(C)n(-c2ccc(C(=O)Nc3nc4ccccc4s3)cc2)n1,2,2,9,2,0
SMILES,DAX1 inh-1,DAX1 inh-2,hgDAF-12 ag,hcDAF-12 act,ssDAF-12 act
O=C(NC1CCN(Cc2ccccc2)CC1)C1CCN(c2nnc(-n3cccc3)s2)CC1,-2,-3,-2,0,-1
C=C(C)C1CC=C(C)/C(=N/NC(=O)c2cccs2)C1 (stereo unspecified),0,4,6,-1,0
CCN(CC)S(=O)(=O)c1ccc(S(=O)(=O)Nc2c(C)nn(C)c2C)cc1,-4,-4,-4,-2,-2
Cc1ccc(S(=O)(=O)N(C)C)cc1NC(=O)c1ccc2ccccc2n1,0,2,5,2,1.1*
CC1CCN(CCCCOc2ccc(Cl)cc2)CC1,x,1,x,x,x
Cc1ccc(S(=O)(=O)Nc2cc(=O)[nH]c3c2CCC3)cc1,-1,0,-2,-2,-2
CC(C)(C)OC(=O)NCc1ccccc1/C=C/S(=O)(=O)NC1CCCC1,-1,x,-3,-2,-2
O=C(Nc1ccc(NC(=O)C2CCCCC2)nc1)c1ccccn1,0,0,12*,-1,-1
O=C(COc1nncc2ccccc12)Nc1ccc(F)c(F)c1,0,5.7*,-3,0,-2
CC(=O)N1C[C@@H](c2c[nH]c3ccccc23)C=C[C@H]1C(=O)NS(=O)(=O)c1ccc(C)cc1,0,x,4,4,0
Cc1ccc(SCC(=O)Nc2cc([N+](=O)[O-])ccc2O)cc1,1,1,3,-1,-1
Cc1ccccc1NC(=O)CSc1nc2ccccc2o1,0,0,11*,-1,-1
O=C(CSc1nnc(Cc2cc(=O)[nH]c(=O)[nH]2)n1-c1ccc(F)cc1)N1CCCCC1,0,7.9*,6,-1,0
COc1ccc(-n2c(SCC(=O)Nc3ccccc3C)nc(O)c(Cc3ccccc3)c2=O)cc1,-1,0,3,3,0
OC1CCN(c2c3c(nc4cc(-c5cccc(F)c5)nn24)CCCC3)CC1,0,0,2,-3,-1
COC(=O)CCC(=O)CN,1,4.7*,-2,0,-1
N[C@H](C(=O)N[C@@H](Cc1ccccc1)C(=O)N1CCC2CCN(S(=O)(=O)c3ccccc3)CC21)c1ccccc1 (stereo partly specified),3,x,17*,1,0
O=C(Nc1nccs1)c1ccc(N2C(=O)[C@@H]3[C@H](C2=O)[C@H]2C=C[C@@H]3C2)cc1,3,4.5*,12*,2,-1
C=CCNC(=O)NC[C@@]1(C(=O)OC)CC(=O)N(C)[C@@H]1c1ccccc1,1,x,-1,-1,-1
CN(CCO)c1ccc2c(c1)Oc1ccccc1CN(Cc1cn(Cc3ccc(C(F)(F)F)cc3)nn1)S2(=O)=O,0,x,4,-1,0
CC1CCc2c(sc(/N=C/N(C)C)c2C#N)C1 (stereo unspecified),0,4.7*,6,1,-1
COc1cccc(C(=O)NC(=S)Nc2ccc(N3CCCC3)cc2)c1,-1,1,3,1,-1
Cc1ccc(S(=O)(=O)Nc2ccc(S(=O)(=O)Nc3cc(C)nc(C)n3)cc2)cc1,2,1,3,2,-1
O=C(COC(=O)c1ccccc1F)NC1CCCC1,0,0,0,-1,-1
Cc1ccc(NC(=O)c2ccccc2F)c(NC(=O)c2ccccc2F)c1,0,7.6*,3,5,0
COCCNC(=O)c1ccc2c3n(nc2c1)-c1ccccc1CO3,2,2,12*,6.4*,0
